Reference: PubChem BioAssay AID1159569 (Broad Institute, 2015)
Measured potencies and affinities stand elsewhere. Records with an inconclusive call do not appear. Active and inactive are the calls of the source. How the calls were made is not given here.

Test: HepG2 cell cytotoxicity, dose response, cytotoxicity control, plate reader, dry powder samples (AID 1159569)
Settings: HepG2 cytotoxicity counterscreen; series mostly up to 50 µM
For O=C(C1CCCC1)N1CC2(C1)[C@@H](c1ccccc1)[C@H](CO)N2Cc1ccc(Cl)cc1, the outcome was “inactive”. For COc1ccccc1NC(=O)Nc1ccc2c(c1)OC[C@@H](C)N(Cc1ccccc1Cl)C[C@@H](C)[C@H](OC)CN(C)C2=O, the outcome was “inactive”. For C[C@H](CO)N1C[C@H](C)[C@H](CN(C)CC2CC2)Oc2ccc(NC(=O)Nc3ccccc3)cc2CC1=O, the outcome was “inactive”. For COc1ccc(C#Cc2ccc3c(c2)O[C@@H](CN(C)S(=O)(=O)c2ccccc2F)[C@@H](C)CN([C@@H](C)CO)S3(=O)=O)cc1, the outcome was “inactive”. For COc1ccc(C#Cc2ccc3c(c2)[C@H]2[C@H](CCN2C(=O)C2CCCC2)[C@@H](CO)N3)cc1, the outcome was “inactive”. In the case of COc1ccc(S(=O)(=O)Nc2ccc3c(c2)CC(=O)N([C@H](C)CO)C[C@H](C)[C@H](CN(C)S(=O)(=O)c2ccc(C)cc2)O3)cc1, the outcome is reported as “inactive”. With CCC(=O)N1CCC2(CC1)CN(S(=O)(=O)c1ccccc1)[C@@H](CO)c1[nH]c3cc(OC)ccc3c12 the outcome was “inactive”. For COc1ccccc1S(=O)(=O)N(C)C[C@H]1Oc2cc(/C=C/c3ccccc3)ccc2S(=O)(=O)N([C@H](C)CO)C[C@@H]1C, the outcome was “inactive”. For O=C(c1ccccc1F)N1CC(=O)N2[C@H](C1)[C@@H](c1ccc(-c3cccnc3)cc1)[C@@H]2CO, the outcome was “inactive”. For C/C=C/c1ccccc1[C@H]1[C@@H](C#N)N(C(=O)NC2CCCC2)[C@H]1CO, the outcome was “inactive”. For Cc1ccc(-c2ccccc2[C@H]2[C@@H](C#N)N(C(=O)c3cccc(F)c3)[C@H]2CO)cc1, the outcome was “inactive”. In the case of COc1ccccc1S(=O)(=O)N(C)C[C@@H]1OCc2ccccc2-c2c(n(C)c3ccccc23)C(=O)N([C@@H](C)CO)C[C@@H]1C, the outcome is reported as “inactive”. With COc1ccc2c3c(n(C)c2c1)[C@@H](CO)N(C(=O)c1ccc(F)cc1)CC31CCN(C(=O)Nc2ccc(F)cc2)CC1 the outcome was “inactive”. With COc1ccc(S(=O)(=O)Nc2ccc3c(c2)CC(=O)N([C@@H](C)CO)C[C@H](C)[C@H](CN(C)S(=O)(=O)c2ccc(C)cc2)O3)cc1 the outcome was “inactive”. In the case of CCCC(=O)N1CC2(C1)CN(S(=O)(=O)c1ccc(C)cc1)[C@@H](CO)c1[nH]c3cc(OC)ccc3c12, the outcome is reported as “inactive”. In the case of COc1ccc2c3c(n(C)c2c1)[C@@H](CO)N(C(=O)C1CCCC1)CC31CCN(C(=O)Nc2cccc(F)c2)CC1, the outcome is reported as “inactive”. With COc1ccc(S(=O)(=O)Nc2cccc3c2O[C@H](CN(C)Cc2ccc(-c4ccccc4)cc2)[C@@H](C)CN([C@H](C)CO)C3=O)cc1 the outcome was “inactive”. For C/C=C/c1ccc([C@H]2[C@@H](C#N)N(C(=O)NC3CCCC3)[C@@H]2CO)cc1, the outcome was “inactive”. With O=C(C1CCCC1)N1CC(=O)N2[C@H](CO)[C@H](c3ccc(-c4cccnc4)cc3)[C@H]2C1 the outcome was “inactive”. For C[C@H]1CN([C@@H](C)CO)C(=O)Cc2cc(NC(=O)Nc3ccc(C(F)(F)F)cc3)ccc2O[C@@H]1CN(C)C(=O)Nc1ccc2c(c1)OCO2, the outcome was “inactive”. With CCCNC(=O)Nc1ccc2c(c1)OC[C@@H](C)N(Cc1ccccc1)C[C@@H](C)[C@H](OC)CN(C)C2=O the outcome was “inactive”. In the case of C[C@@H]1CN([C@@H](C)CO)C(=O)c2cccc(NC(=O)Nc3ccc4c(c3)OCO4)c2O[C@@H]1CN(C)C(=O)Nc1ccc2c(c1)OCO2, the outcome is reported as “inactive”. In the case of CCCNC(=O)c1cc2c(c(-c3cccc(-c4cc5ccccc5o4)c3)n1)[C@H](CCO)N(C(=O)NC(C)C)C2, the outcome is reported as “inactive”. In the case of C[C@@H]1CN([C@@H](C)CO)C(=O)c2cccc(NC(=O)Nc3ccccc3)c2O[C@@H]1CN(C)C(=O)Nc1ccc(F)cc1, the outcome is reported as “inactive”. With COc1cccc(S(=O)(=O)N(C)C[C@@H]2OCc3ccccc3-c3c(n(C)c4ccccc34)C(=O)N([C@H](C)CO)C[C@@H]2C)c1 the outcome was “inactive”. With COc1ccc(-c2ccccc2[C@H]2[C@@H](C#N)N(C(=O)NC(C)C)[C@H]2CO)cc1 the outcome was “inactive”. For C[C@H](CO)N1C[C@H](C)[C@@H](CN(C)C(=O)Nc2cccc3ccccc23)Oc2ccc(NC(=O)Nc3ccc(C(F)(F)F)cc3)cc2C1=O, the outcome was “inactive”. In the case of COc1cccc(S(=O)(=O)N(C)C[C@@H]2Oc3ncc(C#Cc4ccc(OC)c(OC)c4)cc3C(=O)N([C@H](C)CO)C[C@@H]2C)c1, the outcome is reported as “inactive”. In the case of COc1ccc(NC(=O)N2CCC3(CC2)CN(C(=O)C2CCC2)[C@H](CO)c2c3c3ccc(OC)cc3n2C)cc1, the outcome is reported as “inactive”. For Cc1nc(N2[C@H](CO)[C@H](c3ccccc3)[C@H]2CNCC2CCCC2)sc1C, the outcome was “inactive”. In the case of CCc1csc(N2[C@H](C#N)[C@H](c3ccccc3-c3ccc(F)cc3)[C@H]2CO)n1, the outcome is reported as “inactive”.
